Compound activity (PubChem BioAssay)
The list is not random: actives were taken first. Their share in the collection is about 2.3%.
LEDGF integ inh = blocks HIV-1 LEDGF/p75-dependent DNA integration; TR-FRET IN-LEDGF/p75 DNA integration, Eu/Cy5; inhibition, % at 3.7 µM; 370,000 tested, 0.64% active; AID 743269;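 active = inhibition above the screen-wide mean plus 3 SD, cut at about 13% in these data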;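 note: signal is the Cy5 over europium emission ratio at 671 and 618 nm; 0% = plate median of compound wells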
MBD2 DNA inh = inhibitors of human MBD2 binding to methylated oligonucleotide | Q9UBB5 | TR-FRET | inhibition, % at 4.4 µM | 370,000 tested, 0.31% active | AID 686964; in the data active = inhibition above about 13%
PLC-beta3 inh = inhibitors of human phospholipase C beta3 | Purified PLC-beta3, fluorogenic substrate, fluorescence | inhibition, % at 12.2 µM | 370,000 tested, 0.18% active | AID 720704; in the data active = inhibition above about 11%;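 note: 0% = median of compound wells on plate and 100% = full blocker control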
PLCg1 inh = PLC-gamma1 (human) inhibition, primary screen. P19174. purified PLC-gamma1, fluorogenic substrate, fluorescence. inhibition, % at 12.2 µM. 370,000 tested, 0.84% active. AID 720700
UHRF1 MBD2 ctr = UHRF1 methyl-DNA binding inhibition; UHRF1 binding to methylated oligo, TR-FRET; 370,000 tested, 0.75% active; Q96T88; inhibition, % at 4.4 µM; in the data active = inhibition above about 21%;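 note: UHRF1 SRA domain binding a hemimethylated CpG hairpin DNA probe; 0% = median of test compound wells and 100% = reference inhibitor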
PLCg1 ctr = PLC-gamma1 inhibition, counter-screen for PLC-beta3 hits; purified PLC-gamma1, fluorogenic substrate, fluorescence; 3,300 tested, 3.1% active; AID 743258; shares compounds with PLCg1 inh; inhibition, % at 12.3 µM
PLCb3 confirm = human PLC-beta3 inhibition, confirmation. purified PLC-beta3, fluorogenic substrate fluorescence. 3,300 tested, 1% active. AID 743261. inhibition, % at 12.3 µM. shares compounds with PLCg1 inh; in the data active = inhibition above about 11%
IN multimer up = HIV-1 integrase multimerization activation, counter-screen; 2,000 tested, 17% active; TR-FRET HIV-1 integrase multimerization, biochemical; AID 1053131; activation, % at 7.7 µM; shares compounds with LEDGF integ inh; in the data active = activation above about 8.9%
TRFRET interf = optically interferes with TR-FRET readout in LEDGF counter-screen | shares compounds with LEDGF integ inh | TR-FRET optical interference counterscreen, HIV-1 IN multimerization | inhibition, % at 7.7 µM | 2,000 tested, under 10 active | AID 1053135;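 active = inhibition above the mean over all tested compounds plus 3 SD, which no compound reached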;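 note: 0% = integrase with antibodies and DMSO and 100% = antibodies without integrase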
LEDGF integ conf = confirmation of HIV-1 LEDGF/p75-dependent integration inhibitors; shares compounds with LEDGF integ inh; TR-FRET LEDGF/p75-dependent HIV-1 integration, biochemical; inhibition, % at 3.7 µM; 2,000 tested, 36% active; AID 1053136; in the data active = inhibition above about 14%
* marks the source's active call; other numbers are inactive results; i = inactive; . = no result shown. Cut-off read from the data, not from the text of the source, unless noted: active = inhibition above about 9.5%; inactive = the rest.

SMILES	LEDGF integ inh	MBD2 DNA inh	PLC-beta3 inh	PLCg1 inh	UHRF1 MBD2 ctr	IN multimer up	TRFRET interf	LEDGF integ conf	others
O=C(CF)N(O)c1ccc(C=Cc2ccccc2)cc1	24*	4	-25	-19	2	0	-1	-5
CC(C)(C)OC(=O)c1c(N)n(Cc2ccco2)c2nc3ccccc3nc12	35*	-7	i	i	10	2	-5	-5
O=C(O)c1cc(S(=O)(=O)N2CC3CC(C2)c2cccc(=O)n2C3)ccc1F (configuration not stated)	1	-1	0	0	5	.	.	.
COC(=O)C1=C(c2ccc(OC(F)(F)F)cc2)C[C@@H]2CC[C@H]1N2C(=O)N1CCc2cc(OC)c(OC)cc2C1	-2	2	-10	-3	-2	.	.	.
C[C@@H]1CNCCN1c1ccc(N2CC[C@@H](O)C2)c(C#N)c1	5	-8	-23	-16	-6	.	.	.
CCCCn1c(NS(=O)(=O)c2ccccc2)c(C(=O)OCC)c2nc3ccccc3nc21	31*	7	i	i	12	0	-1	66*
O=C(O)C(Br)Br	-3	4	-1	1	1	.	.	.
CCN(CC)CCN=Cc1c(O)n(Cc2ccco2)c(=O)[nH]c1=O	-1	2	-10	3	0	.	.	.
Cc1ccccc1-n1c(O)c(C=Nc2ccc(N(C)C)cc2)c(=O)[nH]c1=O	19*	-4	-10	-8	2	5	-26	-12
O=C1C2CC=CCC2C(=O)N1SC(Cl)(Cl)Cl (configuration not stated)	1	0	8	4	4	.	.	.
COc1ccc2nc(-c3ccc(CN4CCC(n5c(=O)[nH]c6cc(Cl)ccc65)CC4)cc3)c(-c3ccccc3)nc2c1	-10	-4	-58	-58	-1	.	.	.
Cn1cccc1/C=C1/C(=O)NC(=O)N(Cc2ccc(F)cc2)C1=O	1	-1	-15	-3	20	.	.	.
CCOC(=O)c1c(N)n(CCN2CCCCC2)c2nc3ccccc3nc12	-2	-3	i	i	-5	.	.	.
O=C1NC(=O)C(=Cc2ccccc2[N+](=O)[O-])C(=O)N1	0	-4	-43	-33	-8	.	.	.
CN(C)[C@@H]1C(=O)C(C(N)=O)=C(O)[C@@]2(O)C(=O)C3=C(O)c4c(O)ccc(Cl)c4[C@@](C)(O)C3C[C@@H]12 (some centres not stated)	28*	-3	-75	-55	10	14*	-69	28*
CC(C)(C)n1nnnc1C1CN=C(c2ccccc2)c2cc(Cl)ccc2N1 (configuration not stated)	2	-4	3	0	-4	.	.	.
C=CCN1CC[C@]23c4c5ccc(O)c4OC2C(=O)CC[C@@]3(O)[C@H]1C5 (some centres not stated)	1	-3	-1	2	-2	.	.	.
CCCCn1c(=O)c(C=Nc2ccc(Cl)cc2)c(O)n(Cc2ccco2)c1=O	2	-2	-5	-6	-1	.	.	.
CCC(C)NC(=O)c1c(N)n(CCCOC)c2nc3ccccc3nc12 (configuration not stated)	39*	13	i	i	10	8	-25	14*
Cc1cc(N2CCNC[C@@H]2C)ccc1N1CCN[C@@H](C)C1	-3	-2	-1	-1	1	.	.	.
C[C@]12CCC3C(CC[C@H]4C[C@H](N)CC[C@]34C)C1CC[C@H]2O (some centres not stated)	21*	-2	-4	2	1	-3	15	-1
C=CCn1c(O)c(C=Nc2ccc(N(CC)CC)cc2)c(=O)[nH]c1=O	30*	-2	-13	0	1	2	-9	-1
CC(Cc1ccc(O)cc1)NCC(O)c1ccc(O)c(O)c1 (configuration not stated)	35*	-7	-22	-16	0	10*	-51	63*
COc1ccccc1-n1c(-c2ccccc2F)nc2ccccc2c1=O	2	0	-7	2	3	.	.	.
CCN(CC)c1ccc(/C=C2\C(=O)NC(=O)N(Cc3ccco3)C2=O)cc1	71*	8	-9	-1	66*	-1	3	54*
SMILES	LEDGF integ inh	MBD2 DNA inh	PLC-beta3 inh	PLCg1 inh	UHRF1 MBD2 ctr	IN multimer up	TRFRET interf	LEDGF integ conf	others
COc1cc(CCN)c(OC)cc1C	2	-2	0	-4	0	.	.	.
CCc1nc2ccccc2c(=O)n1-c1ccccc1OC	25*	0	-4	1	3	1	-3	-5
COc1ccc(-c2ccc3c(c2)CN(c2cccc(Cl)c2)Cc2cnnn2-3)cc1	73*	11	-4	13*	25*	-1	5	14*	PLCg1 ctr=-4;PLCb3 confirm=-10
NN=C1C(Cl)=C(Cl)C(Cl)=C1Cl	22*	13	-1	0	40*	-1	5	3
Cc1cc(N2CCNC[C@H]2C)ccc1N1CC[C@@H](O)C1	0	-6	-6	-4	-3	.	.	.
C#C[C@]1(O)CC[C@H]2[C@@H]3CCC4=CC(=O)CC[C@]4(C)[C@H]3CC[C@@]21C	0	2	0	-4	1	.	.	.
Cc1ccc(N2C(=O)NC(=O)/C(=C/C=C/c3ccco3)C2=O)cc1	35*	-3	-29	-22	10	-1	5	24*
COc1cc2c(cc1O)[C@@H]1Cc3ccc(OC)c(O)c3CN1CC2	38*	-2	-6	3	6	6	-20	44*
C=CC1C[N+]2(C)CCC1CC2C(O)c1ccnc2ccccc12 (configuration not stated)	-1	-2	5	2	0	.	.	.
C=C1C(=O)OC2CCN3CC=C(COC(=O)C(C)(O)C4(CO4)C1C)C23 (configuration not stated)	37*	9	-12	-3	41*	0	1	-3
CCCCn1c(NC(=O)c2ccc(Br)o2)c(C(=O)OCC)c2nc3ccccc3nc21	17*	-4	i	i	4	-1	3	69*
O=C1NC(=O)C(=Cc2cc3c(cc2[N+](=O)[O-])OCO3)C(=O)N1	21*	-7	-49	-27	-4	7	-25	0
C=CCN1C(=O)NC(=O)/C(=C/c2ccoc2)C1=O	14*	3	-14	-13	28*	2	-9	42*
